± gives the standard deviation.

What all share (assay): peptide microarray binding signal (635 nm), min-max normalized on array (fraction of array maximum); higher = stronger binding
Assay [1] deals with T1, HaloTag-ATRX ADD domain (163-292).
T1 chain: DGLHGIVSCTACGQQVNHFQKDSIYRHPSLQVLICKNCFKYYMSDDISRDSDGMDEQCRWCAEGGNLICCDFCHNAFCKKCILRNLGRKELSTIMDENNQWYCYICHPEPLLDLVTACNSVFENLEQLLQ
An outline of the steps: (§1)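 Binding signal is the mean intensity of triplicate spots, min-max scaled within each library. Histone 13-mer peptide–cellulose conjugates were spotted in triplicate on nitrocellulose with a Cy3 tracer and blocked overnight at 4°C. Probing lasted 1 h at 4°C, either with biotin-labelled HaloTag reader fusions (10 nM to 1 μM) and streptavidin-Alexa Fluor 647 or with rabbit histone antibodies (1:10,000 to 1:2,000) and anti-rabbit Alexa 647. An Axon GenePix 4000B read signal at 635 nm and misprints at 532 nm.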

Assay [2] has as its target HaloTag-ING2 PHD (mouse Ing2 200-280). The method, boiled down:
as §1

The target of assay [3] is anti-H3K4me3 antibody ab8580. The method, boiled down: as §1
Assay [4] deals with anti-H3K9me3 antibody ab8898. The method, boiled down: as §1
The mark [5] stands for this setting: peptide region: H4 8-19, peptide modifications: H4R17me1, binder concentration: 1:2,000 dilution.
Setting [6] is: peptide region: H4 8-19, peptide modifications: H4R17me1, binder concentration: 1:10,000 dilution.
Setting [7] is: peptide region: H4 8-19, peptide modifications: H4K12ac, binder concentration: 1:2,000 dilution.
Setting [8] is: peptide region: H4 8-19, peptide modifications: H4K12ac, binder concentration: 1:10,000 dilution.
Where [9] appears, read: peptide region: H4 16-28, peptide modifications: H4R19cit, binder concentration: 1:2,000 dilution.
[10] abbreviates: peptide region: H4 16-28, peptide modifications: H4R19cit H4K20ac, binder concentration: 1:2,000 dilution.
Setting [11] is: peptide region: H4 16-28, peptide modifications: H4R19cit H4K20ac, binder concentration: 1:10,000 dilution.
The mark [12] stands for this setting: peptide region: H4 16-28, peptide modifications: H4R19cit H4K20me1, binder concentration: 1:2,000 dilution.
Where [13] appears, read: peptide region: H4 16-28, peptide modifications: H4R19cit H4K20me1, binder concentration: 1:10,000 dilution.
Setting [14] is: peptide region: H4 8-19, peptide modifications: H4K12ac H4K16ac, binder concentration: 1:2,000 dilution.
The mark [15] stands for this setting: peptide region: H4 8-19, peptide modifications: H4K12ac H4K16ac, binder concentration: 1:10,000 dilution.
Setting [16] is: peptide region: H4 8-19, peptide modifications: H4K16ac H4R17me2s, binder concentration: 1:2,000 dilution.
The mark [17] stands for this setting: peptide region: H4 8-19, peptide modifications: H4K8ac H4K16ac, binder concentration: 1:2,000 dilution.
Setting [18] is: peptide region: H4 8-19, peptide modifications: H4K8ac H4K16ac, binder concentration: 1:10,000 dilution.
[19] abbreviates: peptide region: H4 16-28, peptide modifications: H4K20ac, binder concentration: 1:2,000 dilution.
[20] abbreviates: peptide region: H4 8-19, peptide modifications: H4K16ac H4R17cit, binder concentration: 1:2,000 dilution.
The mark [21] stands for this setting: peptide region: H4 16-28, peptide modifications: H4R19cit H4K20me3, binder concentration: 1:2,000 dilution.
[22] abbreviates: peptide region: H4 16-28, peptide modifications: H4R19cit H4K20me3, binder concentration: 1:10,000 dilution.

B1: H4 8-19 K G L G K G G A K Rme H R K (peptide)
chain: KGLGKGGAKRHRK
With B1, the “peptide microarray binding signal” value in assay [1] (peptide region: H4 8-19, peptide modifications: H4R17me1, binder concentration: 50 nM) worked out at 0.00987 ± 0.0027; in assay [1] (peptide region: H4 8-19, peptide modifications: H4R17me1, binder concentration: 500 nM), 0.016 ± 0.0014; in assay [2] (peptide region: H4 8-19, peptide modifications: H4R17me1, binder concentration: 10 nM) it was 0.00352 ± 6.8e-05; in assay [2] (peptide region: H4 8-19, peptide modifications: H4R17me1, binder concentration: 100 nM) it was 0.00865 ± 0.00034; in assay [3] (setting [5]) it was 0.00119 ± 0.0002; in assay [3] (setting [6]) it was 0.00148 ± 8e-05. For the same molecule, the results for the “peptide microarray binding signal” value in assay [4] (setting [5]) and in assay [4] (setting [6]) were 0.00112 ± 4.3e-05 and 0.00138 ± 1.4e-05, respectively.

B2: H4 8-19 K G L G Kac G G A K R H R K (peptide)
chain: KGLGKGGAKRHRK
With B2, the “peptide microarray binding signal” value in assay [1] (peptide region: H4 8-19, peptide modifications: H4K12ac, binder concentration: 50 nM) is 0.00743 ± 0.00047; in assay [1] (peptide region: H4 8-19, peptide modifications: H4K12ac, binder concentration: 500 nM), 0.0289 ± 0.0017; in assay [2] (peptide region: H4 8-19, peptide modifications: H4K12ac, binder concentration: 10 nM), 0.00352 ± 0.00036; in assay [2] (peptide region: H4 8-19, peptide modifications: H4K12ac, binder concentration: 100 nM), 0.0073 ± 0.00023; in assay [3] (setting [7]) it was 0.000189 ± 2e-06; in assay [3] (setting [8]), 0.00302 ± 6.8e-05. For the same molecule, the “peptide microarray binding signal” value in assay [4] (setting [7]) was found to be 0.0031 ± 4e-05; in assay [4] (setting [8]), 0.00283 ± 0.00018.

B3: H4 16-28 K R H Rcit K V L R D N I Q G (peptide)
chain: KRHRKVLRDNIQG
Regarding B3, the “peptide microarray binding signal” value in assay [1] (peptide region: H4 16-28, peptide modifications: H4R19cit, binder concentration: 500 nM) was found to be 0.000476 ± 2.1e-05; in assay [2] (peptide region: H4 16-28, peptide modifications: H4R19cit, binder concentration: 100 nM), 0.000283 ± 5.7e-06; in assay [3] (setting [9]), 9.44e-05 ± 2.1e-06; in assay [4] (setting [9]), 3.02e-05 ± 3.4e-07.

B4: H4 16-28 K R H Rcit Kac V L R D N I Q G (peptide)
chain: KRHRKVLRDNIQG
For the molecule B4, the “peptide microarray binding signal” value in assay [1] (peptide region: H4 16-28, peptide modifications: H4R19cit H4K20ac, binder concentration: 50 nM) is 0.00511 ± 4.9e-05; in assay [1] (peptide region: H4 16-28, peptide modifications: H4R19cit H4K20ac, binder concentration: 500 nM), 0.00829 ± 0.00052; in assay [2] (peptide region: H4 16-28, peptide modifications: H4R19cit H4K20ac, binder concentration: 10 nM) it was 0.00633 ± 0.0001; in assay [2] (peptide region: H4 16-28, peptide modifications: H4R19cit H4K20ac, binder concentration: 100 nM), 0.0106 ± 0.00059; in assay [3] (setting [10]), 0.000736 ± 6.2e-05; in assay [3] (setting [11]) it was 0.00137 ± 1.3e-05. For the same molecule, the “peptide microarray binding signal” value in assay [4] (setting [10]) was 0.0004832 ± 4.6e-06; in assay [4] (setting [11]) it was 0.00196 ± 3.7e-05.

B5: H4 16-28 K R H Rcit Kme V L R D N I Q G (peptide)
chain: KRHRKVLRDNIQG
For B5, the “peptide microarray binding signal” value in assay [1] (peptide region: H4 16-28, peptide modifications: H4R19cit H4K20me1, binder concentration: 50 nM) stood at 0.00693 ± 7.8e-05; in assay [1] (peptide region: H4 16-28, peptide modifications: H4R19cit H4K20me1, binder concentration: 500 nM) it was 0.00933 ± 0.00036; in assay [2] (peptide region: H4 16-28, peptide modifications: H4R19cit H4K20me1, binder concentration: 10 nM), 0.0107 ± 0.00018; in assay [2] (peptide region: H4 16-28, peptide modifications: H4R19cit H4K20me1, binder concentration: 100 nM) it was 0.0139 ± 0.00037; in assay [3] (setting [12]), 0.00145 ± 4.8e-05; in assay [3] (setting [13]), 0.002853 ± 2.4e-05. Moreover, the “peptide microarray binding signal” value in assay [4] (setting [12]) was 0.000785 ± 4.4e-05; in assay [4] (setting [13]), 0.002479 ± 2.2e-05.

B6: H4 8-19 K G L G Kac G G A Kac R H R K (peptide)
chain: KGLGKGGAKRHRK
In the case of B6, the “peptide microarray binding signal” value was 0.000188 ± 6.2e-06 in assay [1] (peptide region: H4 8-19, peptide modifications: H4K12ac H4K16ac, binder concentration: 50 nM); 0.000333 ± 1.3e-05 in assay [1] (peptide region: H4 8-19, peptide modifications: H4K12ac H4K16ac, binder concentration: 500 nM); 0.00215 ± 0.00035 in assay [2] (peptide region: H4 8-19, peptide modifications: H4K12ac H4K16ac, binder concentration: 10 nM); 0.000142 ± 1.7e-06 in assay [2] (peptide region: H4 8-19, peptide modifications: H4K12ac H4K16ac, binder concentration: 100 nM); 0 in assay [3] (setting [14]); 5.71e-05 in assay [3] (setting [15]). Also, the “peptide microarray binding signal” value in assay [4] (setting [14]) and in assay [4] (setting [15]) was 0 in each case.

B7: H4 8-19 K G L G K G G A Kac Rme2s H R K (peptide)
chain: KGLGKGGAKRHRK
Turning to B7, the “peptide microarray binding signal” value in assay [1] (peptide region: H4 8-19, peptide modifications: H4K16ac H4R17me2s, binder concentration: 500 nM) turned out to be 0.000286 ± 1.8e-05; in assay [2] (peptide region: H4 8-19, peptide modifications: H4K16ac H4R17me2s, binder concentration: 100 nM) it was 0.000283 ± 5.7e-06; in assay [3] (setting [16]), 5.66e-05; in assay [4] (setting [16]), 1.51e-05 ± 1.7e-07.

B8: H4 8-19 Kac G L G K G G A Kac R H R K (peptide)
chain: KGLGKGGAKRHRK
Consider B8, for which the “peptide microarray binding signal” value in assay [1] (peptide region: H4 8-19, peptide modifications: H4K8ac H4K16ac, binder concentration: 50 nM) turned out to be 0.000439 ± 1.5e-05; in assay [1] (peptide region: H4 8-19, peptide modifications: H4K8ac H4K16ac, binder concentration: 500 nM), 9.52e-05 ± 1e-06; in assay [2] (peptide region: H4 8-19, peptide modifications: H4K8ac H4K16ac, binder concentration: 10 nM), 0.0043 ± 0.0012; in assay [2] (peptide region: H4 8-19, peptide modifications: H4K8ac H4K16ac, binder concentration: 100 nM) it was 0.000283; in assay [3] (setting [17]), 0.000113; in assay [3] (setting [18]) it was 0.00143 ± 0.00034. Further, the “peptide microarray binding signal” value in assay [4] (setting [17]) was 4.53e-05; in assay [4] (setting [18]), 5.77e-05 ± 6.6e-07.

B9: H4 16-28 K R H R Kac V L R D N I Q G (peptide)
chain: KRHRKVLRDNIQG
Consider B9, for which the “peptide microarray binding signal” value came to 0.000524 ± 1.1e-05 in assay [1] (peptide region: H4 16-28, peptide modifications: H4K20ac, binder concentration: 500 nM); 0.000354 ± 4.1e-06 in assay [2] (peptide region: H4 16-28, peptide modifications: H4K20ac, binder concentration: 100 nM); 0.000529 ± 9.8e-05 in assay [3] (setting [19]); 3.02e-05 ± 3.4e-07 in assay [4] (setting [19]).

B10: H4 8-19 K G L G K G G A Kac Rcit H R K (peptide)
chain: KGLGKGGAKRHRK
For B10, the “peptide microarray binding signal” value in assay [1] (peptide region: H4 8-19, peptide modifications: H4K16ac H4R17cit, binder concentration: 500 nM) is 0.000476 ± 1.3e-05; in assay [2] (peptide region: H4 8-19, peptide modifications: H4K16ac H4R17cit, binder concentration: 100 nM), 7.09e-05 ± 1.5e-06; in assay [3] (setting [20]), 3.78e-05 ± 4.3e-07; in assay [4] (setting [20]) it was 0.

B11: H4 16-28 K R H Rcit Kme3 V L R D N I Q G (peptide)
chain: KRHRKVLRDNIQG
Turning to B11, the “peptide microarray binding signal” value came to 0.0068 ± 9.7e-05 in assay [1] (peptide region: H4 16-28, peptide modifications: H4R19cit H4K20me3, binder concentration: 50 nM); 0.00848 ± 0.0011 in assay [1] (peptide region: H4 16-28, peptide modifications: H4R19cit H4K20me3, binder concentration: 500 nM); 0.0124 ± 0.00084 in assay [2] (peptide region: H4 16-28, peptide modifications: H4R19cit H4K20me3, binder concentration: 10 nM); 0.018 ± 0.0027 in assay [2] (peptide region: H4 16-28, peptide modifications: H4R19cit H4K20me3, binder concentration: 100 nM); 0.00832 ± 0.0026 in assay [3] (setting [21]); 0.00514 ± 0.0003 in assay [3] (setting [22]). Moreover, the “peptide microarray binding signal” value in assay [4] (setting [21]) came out at 0.0039 ± 0.0016; in assay [4] (setting [22]), 0.00369 ± 0.00012.

(Values after the supplement of paper PMC4022240.)
